In PubChem BioAssay AID1159580 (chemical genetic matrix, 2015):
Where “and” joins values, the source holds several entries; their conditions need not be identical. Equal entries are not always repeated. In all, about 5,500 compounds went through this assay and about 2,000 (36%) were called active. Inconclusive results (about 18%) are left out. Rule as the data show it: active = normalized growth mostly below about 0.91 (no sharp cut-off); inconclusive = no clear call, values can overlap the other calls; inactive = mostly above about 0.92. Some of the results follow.

Assay: chemical genetic growth profiling, strain panel (AID 1159580);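 also: tested at 20 µM; growth read once vehicle control cultures reached saturation at 30 °C; 1 = growth at the plate median or of vehicle wells; lower values mean less growth of the strain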
Conditions: growth OD

Measured: normalized growth

Cc1cc(=O)[nH]c(-c2ccccn2)n1
inactive: S. cerevisiae deletion strains, locus YAL013W, strain DEP1, active compounds read low 1.01 and 0.994 | S. cerevisiae deletion strains, locus YBR229C, strain ROT2, active compounds read low 1.01 | S. cerevisiae deletion strains, locus YCL061C, strain MRC1, active compounds read low 1 and 0.995 | S. cerevisiae deletion strains, locus YDL101C, strain DUN1, active compounds read low 0.994 | S. cerevisiae deletion strains, locus YDL134C, strain PPH21, active compounds read low 1.02 | S. cerevisiae deletion strains, locus YDR150W, strain NUM1, active compounds read low 0.912 and 1.02 | S. cerevisiae deletion strains, locus YEL061C, strain CIN8, active compounds read low 0.993 and 1.01 | S. cerevisiae deletion strains, locus YGR078C, strain PAC10, active compounds read low 1 and 1.01 | S. cerevisiae deletion strains, locus YGR229C, strain SMI1, active compounds read low 1.02 | S. cerevisiae deletion strains, locus YHR030C, strain SLT2, active compounds read low 1.02 and 1.03 | S. cerevisiae deletion strains, locus YHR087W, strain rtc3, active compounds read low 1.01 | S. cerevisiae deletion strains, locus YJR043C, strain POL32, active compounds read low 1.01 | S. cerevisiae deletion strains, locus YJR075W, strain HOC1, active compounds read low 1.04 and 1.01 | S. cerevisiae deletion strains, locus YLR039C, strain RIC1, active compounds read low 0.993 and 1.05 | S. cerevisiae deletion strains, locus YLR058C, strain SHM2 (second series), active compounds read low 1.01 and 1.02 | S. cerevisiae deletion strains, locus YLR085C, strain ARP6, active compounds read low 0.91 and 1.03 | S. cerevisiae deletion strains, locus YLR262C, strain YPT6, active compounds read low 0.993 and 1.02 | S. cerevisiae deletion strains, locus YML094W, strain GIM5, active compounds read low 0.965 and 1.01 | S. cerevisiae deletion strains, locus YMR219W, strain ESC1, active compounds read low 1.01 | S. cerevisiae deletion strains, locus YMR263W, strain SAP30, active compounds read low 0.943 and 0.992 | S. cerevisiae deletion strains, locus YMR307W, strain GAS1, active compounds read low 1.07 | S. cerevisiae deletion strains, locus YNL153C, strain GIM3, active compounds read low 1 and 0.995 | S. cerevisiae deletion strains, locus YNL298W, strain CLA4 (second series), active compounds read low 0.986 and 1.02 | S. cerevisiae deletion strains, locus YNL322C, strain KRE1, active compounds read low 1.01 and 1 | S. cerevisiae deletion strains, locus YNR030W, strain Alg12, active compounds read low 1.02 | S. cerevisiae deletion strains, locus YOL006C, strain TOP1, active compounds read low 1.09 | S. cerevisiae deletion strains, locus YPL055C, strain LGE1, active compounds read low 0.936 and 1 | S. cerevisiae deletion strains, locus YPL241C, strain CIN2, active compounds read low 1.03 | S. cerevisiae deletion strains, locus YPR135W, strain CTF4, active compounds read low 0.997 and 1.01 | S. cerevisiae strains, strain wild type, active compounds read low 1.01
